Data: PubChem BioAssay AID1034 (Columbia University Molecular Screening Center, 2008)
The list shows a part of the results. Active and inactive are the calls of the source.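 The calls were made as follows: active = activation above 30% in triplicate retests at 2 µM, then confirmed by visual review of the well images; inactive = the rest.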

Assay: enhancers of VCAM1 induction in HUVEC – imaging, triplicate retest, confirmation (AID 1034);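 also: scaled per plate between unstimulated and TNFa-stimulated DMSO control wells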
Conditions: HUVEC TNFa-stimulated VCAM-1 immunofluorescence imaging; at 2 µM; active compounds read high

COC(=O)CN1C(=O)C2(C(C(=O)OC)=C(N)Oc3ccccc32)C2=C1CC(C)(C)CC2=O (stereo unspecified)
activation: -16.1% (inactive)
